Hits are enriched below; roughly 19% of the tested compounds scored in any of these assays.
HT1080 IDH1KD tx: kills HT-1080 cells with IDH1 knockdown. HT-1080 IDH1 knockdown viability, ATP luminescence, 48 h. Potency, µM (highest dose often 46.1 µM), for inactives: at the highest dose activity, negative = toxicity, hits mostly cytotoxic. hit rate 2% among 360,000;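 further: potency means the concentration at half of the fitted maximal effect; 0% = DMSO wells and -100% = cell-free medium wells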
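After a 2 h attachment period, IDH1KD HT-1080 cells took pin-transferred compound for 48 h at 37 °C; ATP-based luminescence after 10 min room-temperature reagent incubation reported viability.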
DT40 TDP1 no CPT: qHTS for Inhibitors of human tyrosyl-DNA phosphodiesterase 1 (TDP1): qHTS in cells in absence of CPT. Potency, µM (titrated, usually from 46.2 µM), for inactives: at the top dose activity change, negative = growth inhibition, actives largely listed as inhibitors. AID 686978, 2013. hit rate 15% among 420,000. DT40 Tdp1-/- hTDP1 cells, no CPT, ATP luminescence, 48 h; further: potency means the concentration at half of the fitted maximal effect; nearly all actives have a fitted effect of over 55% in size
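No-CPT arm: Tdp1-/-;hTDP1 DT40 cells (400/well) plus compounds, incubated ≥48 hr at 37 °C. Readout CellTiter-Glo luminescence.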
IL-1B inflam inh: inflammasome signaling inhibition, IL-1 beta readout | THP-1 LPS/ATP IL-1B secretion, AlphaLISA, 16 h; stronger effect = lower value | activity change, % at 57.5 µM | hit rate 4.7% among 360,000 | AID 743279; in the data active means activity change below about -50%; inconclusive means mostly about -30% to -49%
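Secreted IL-1B measured by AlphaLISA bead assay after 16 h compound exposure of THP-1 cells; compounds (final up to 57.5 uM) added 1 h before LPS (250 ng/mL) and ATP (1.25 mM) stimulation; lower signal means less secretion.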
TDP1 cell CPT: growth inhibition of DT40 Tdp1-/-;hTDP1 cells with camptothecin (screen for TDP1 inhibitors). AID 686979. hit rate 12% among 420,000. Potency, µM (doses to about 46.2 µM), without a hit: top-dose activity change, negative = growth inhibition, most hits filed as inhibitors. chicken DT40 Tdp1-/-;hTDP1 cells + 20 nM CPT, ATP luminescence, 48 h; further: potency means the concentration at half of the fitted maximal effect; nearly all actives have a fitted effect of over 55% in size
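Chicken DT40 Tdp1-/- cells complemented with human TDP1, 400 cells/well, exposed to compounds plus 20 nM camptothecin for at least 48 h at 37 C; viability read as ATP content by CellTiter-Glo luminescence.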
HT1080NT lethal: kills 2HG-producing HT-1080-NT fibrosarcoma cells; hit rate 1.6% among 360,000; Potency, µM (highest dose often 46.1 µM), inactives show at the top dose activity, negative = less viability, most hits filed as cytotoxic; HT-1080-NT fibrosarcoma viability, CellTiter-Glo ATP luminescence, 48 h;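 further: NT is the 2HG producing partner of a matched IDH1 knockdown line; potency means the concentration at half of the fitted maximal effect; 0% = DMSO-treated cells and -100% = media-only wells without cells; nearly all actives have a fitted effect of over 55% in size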
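Compounds were tested in concentration-response format on HT-1080-NT cells for 48 hours at 37 degrees C. Cell viability came from CellTiter-Glo luminescence; curves were classified by r2, response magnitude and activity.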
* marks the source's active call; other numbers are inactive results; i = inactive; ? = inconclusive; / = not tested or not shown. Unless noted, the call rests on the fitted dose curve; in most records, active means well fitted curve in the direction sought with a large enough effect; inconclusive means small, poorly fitted or top-dose-only effect, or another doubt; inactive means no such curve, though single readings can be large; an effect the other way counts as inactive or inconclusive. Unless noted, on the % scale 0 is the no-effect control and ±100 the full control effect.

SMILES	HT1080 IDH1KD tx	DT40 TDP1 no CPT	IL-1B inflam inh	TDP1 cell CPT	HT1080NT lethal
COc1ccc(/C=C/c2cc(C(F)(F)F)on2)cc1	18.8%	0.6%	-12.6	-6.8%	20.1%
O=C(CCC1CCN(C(=O)c2ccccc2Cl)CC1)NCc1ccc(F)cc1	17.2%	-0.9%	i	?	4.0%
CC(=O)Nc1ccc(-c2csc(Nc3ccccn3)n2)cc1	-1.6%	-24.9%	-0.6	?	0.7%
CCOC(=O)c1c(C)oc2nc(C)nc(NCCCN3CCN(c4ccccc4OC)CC3)c12	/	23.1µM*	/	?	/
O=C(CSc1nnc(NC(=O)C2CC2)s1)Nc1ccccc1Cl	?	?	11.1	-10.5%	?
CC1CCN(c2cc(N3CCC(C)CC3)c([N+](=O)[O-])cc2/C=C(\C#N)c2nn(-c3ccccc3)c(N)c2C#N)CC1	-0.8%	-26.7%	-7.8	?	3.7%
COc1ccc(C(O)(c2ccccc2OC)C(CN2CCOCC2)c2ccccc2)cc1 (stereo not drawn)	-13.9%	?	-6.2	?	-4.2%
CC(C)(C)NC(=O)C(c1cccc2ccccc12)n1c(=O)c(-c2ccccc2)nc2ccccc21 (stereo not drawn)	-0.9%	0.13µM*	17.0	20.6µM*	-19.7%
O=C(C1CCCN(S(=O)(=O)c2cccs2)C1)N1CCN(c2cccc(Cl)c2)CC1 (stereo not drawn)	/	14.6µM*	/	20.6µM*	/
CC1CCCC(C)N1C(=O)CSc1nnc(COc2ccccc2)n1-c1ccccc1 (stereo not drawn)	-0.5%	20.6µM*	-22.0	?	-18.8%
O=C1c2ccccc2-c2cc(Br)ccc2NC1O (stereo not drawn)	-13.6%	?	0.9	-20.0%	0.1%
Cc1[nH]c2ccccc2c1C(=O)CN1CCCCC1CCO (stereo not drawn)	-3.2%	16.4µM*	10.8	?	-7.2%
COc1ccc(/C=C/c2ccncc2)cc1OC	5.6%	-9.2%	-13.0	6.5%	13.7%
O=C(CCc1ccccc1)NNC(=S)NCCc1ccccc1	-3.6%	2.8%	16.4	?	-1.8%
COc1cccc(C(C)(O)c2nc(-c3ccc(OC)nc3)cs2)c1 (stereo not drawn)	?	?	10.0	?	?
CCN(CC(=O)NCc1cccs1)C(=O)Cc1ccc(C)c(C)c1	2.6%	-5.2%	18.1	-24.1%	-2.4%
CC(C)(C)C(=O)N1CCN(c2ncnc3scc(-c4ccccc4)c23)CC1	?	?	-56.0*	?	-22.6%
CCOc1ccc(NC(=S)NC(=O)c2c(Br)cnn2C)c([N+](=O)[O-])c1	14.1%	23.1µM*	-4.1	20.6µM*	14.0%
CS(=O)(=O)c1ccc2nc(NC(=O)c3cccs3)sc2c1	23.1µM*	?	62.4	11.6µM*	?
O=C(CN1CCN(CC(=O)Nc2ccccc2Cc2ccccc2)CC1)Nc1ccccc1Cl	16.8%	11.6µM*	16.0	10.3µM*	10.7%
CN(c1ccccc1)S(=O)(=O)c1cccc2ccccc12	-7.8%	-24.0%	-13.7	-12.1%	2.2%
Cc1nc([N+](=O)[O-])c(Br)n1CC(=O)c1ccc(F)cc1	18.4µM*	16.4µM*	-96.5*	?	?
COc1cc(CN2CCN(CCCc3ccccc3)C(CCO)C2)cc(OC)c1O (stereo not drawn)	2.5%	6.51µM*	21.4	6.51µM*	1.2%
CCN(CC)c1ccc(C(=O)Nc2ccccc2)cc1[N+](=O)[O-]	-18.1%	?	-95.6*	-5.7%	-8.0%
CCOc1cc(N2CCOCC2)c(OCC)cc1NC(=O)c1c(-c2ccccc2Cl)noc1C	-5.3%	7.31µM*	-2.6	10.3µM*	-27.6%
SMILES	HT1080 IDH1KD tx	DT40 TDP1 no CPT	IL-1B inflam inh	TDP1 cell CPT	HT1080NT lethal
CCOC(=O)c1c(C)oc2ccc(N(C(=O)Oc3ccccc3)S(=O)(=O)c3ccccc3)cc12	/	-28.7%	/	2.1%	/
COc1ccc(-c2nc(SCC(=O)NCc3ccco3)c(-c3ccccc3)[nH]2)cc1OC	4.0%	?	-18.4	?	4.6%
O=C(Nc1ccc(Br)cn1)c1cccc2ccccc12	5.8µM*	2.06µM*	-9.1	2.06µM*	2.91µM*
CCOc1ccc(-n2c(=O)c3c(C)c(C)sc3n(Cc3cc(=O)n4cc(Cl)ccc4n3)c2=O)cc1	/	?	/	-1.1%	/
CCc1nn2c(=O)cc(COC(=O)c3ccc(NC(=O)CCc4ccccc4)cc3)nc2s1	/	9.2µM*	/	23.1µM*	/
Cc1cc(NCCN(C)C)n2nc(-c3cccs3)cc2n1	-7.5%	-24.5%	-99.9*	-8.2%	-2.1%
Cn1c(=O)c(-c2cccc(F)c2)nc2cncnc21	/	-1.8%	/	-3.8%	/
CC(=O)Nc1cc(-c2ccc(CO)cc2)cn2c(-c3ccc(F)c(Cl)c3)cnc12	?	?	-27.7	?	32.6µM*
Cc1nnc(NC(=O)C23CC4CC(CC(C4)C2)C3)s1	4.2%	8.4%	18.0	-2.4%	-2.4%
OC(C[n+]1c(Cl)ccc2ccccc21)c1ccccc1 (stereo not drawn)	/	?	/	8.91µM*	/
COc1cc(OC)c(CN2CCc3c([nH]c4ccccc34)C2)cc1Br	?	?	-0.5	?	16.4µM*
Cc1ccc2[nH]c(O)c(N=NC(N)=S)c2c1	12.9%	-3.3%	?	?	12.6%

Source: PubChem BioAssay
